From PubChem BioAssay (Tox21) come the findings set out here.

Where “and” joins values, the source holds several entries; their conditions need not be identical. Identical values can stand only once. Results filed as inconclusive are left out. Where a structure was tested more than once in an assay, its records may differ in their call. Calls of active or inactive are those of the source. Unless noted, the call rests on the fitted dose curve; in most records, active means well fitted curve in the direction sought with a large enough effect in the repeat runs; inconclusive means weak or mixed curves; inactive means no such curve, though single readings can be large; an effect the other way counts as inactive or inconclusive.

Assay [1] is described as follows: qHTS assay to identify small molecule agonists of the RXR signaling pathway - cell viability counter screen (AID 1159529). Further: nearly all actives have a fitted effect of over 50% in size. Further: potency means the concentration at half of the fitted maximal effect. A digest of the protocol:
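Luminescence from CellTiter-Glo (30 min, RT) measured viability in the same wells as the beta-lactamase reporter readout. Cells: GeneBLAzer RXR-alpha HEK 293T, 2% charcoal-stripped FBS. Compound exposure 16 hr, 37 C.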

The nature of assay [2]: qHTS assay to identify small molecule antagonists of the retinoid acid receptor (RAR) signaling pathway - cell viability counter screen (AID 1159551). Further: nearly all actives have a fitted effect of over 35% in size. Further: potency means the concentration at half of the fitted maximal effect. In a few lines:
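Seed C3RL4 cells; next day add compound, then retinol to 1 uM final; incubate 6 h at 37 C; add CellTiter-Glo; read luminescence after 30 min at RT.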

Assay [3] can be described thus: qHTS assay to identify small molecule antagonists of the retinoic acid receptor (RAR) signaling pathway (AID 1159552; further: nearly all actives have a fitted effect of over 50% in size). A digest of the protocol:
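Luminescence from a RARE luciferase reporter in C3RL4 cells served as read-out. Cells received compounds together with 1 uM final retinol and incubated 6 hr at 37 C before detection reagent was added for 30 min at room temperature.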
In general terms: qHTS replaces the single test concentration by a dilution series.

Assay [4] is described as follows: qHTS assay to identify small molecule antagonists of the estrogen related receptor (ERR) signaling pathway - cell viability counter screen (AID 1224818).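 Further: viability measured after 17.5 h of compound exposure.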 In a few lines:
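In the same ERR cell assay, compound-treated wells (17.5 h, 37 C) were multiplexed with a fluorogenic viability reagent, CellTiter-Fluor, read after 30 min to flag cytotoxic substances.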

Assay [5] is described as follows: qHTS assay to identify small molecule antagonists of the estrogen related receptor (ERR) signaling pathway (AID 1224819;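 further: luminescence from an ERR-driven luciferase reporter measured with One-Glo reagent; nearly all actives have a fitted effect of over 50% in size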). A digest of the protocol: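 qHTS in ERR cells, 2,000/well, 1536 format. Cpd (DMSO) added after 6 h settle, 18 h 37 C. One-Glo luminescence, 30 min RT.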
Assay [6] is described as follows: qHTS assay to identify small molecule agonists of the estrogen related receptor (ERR) signaling pathway (AID 1224820). A digest of the protocol: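 Quantitative HTS of the LOPAC library used NTP ERR reporter cells treated 18 h at 37 C. Signal is luminescence after One-Glo addition and a 30 min room-temperature incubation.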
The subject of assay [7] is estrogen-related receptor alpha (ERRalpha) with PGC-1alpha coactivator, human. The experiment in a line: qHTS assay to identify small molecule antagonists of the estrogen related receptor signaling pathway with the pleiotropic PPARgamma coactivator (PGC) (AID 1224821; calls by dose curve;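 further: lower luminescence signal means antagonism of PGC/ERR signalling; nearly all actives have a fitted effect of over 50% in size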). In a few lines:
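Quantitative HTS for antagonism: PGC/ERR cells received compounds after 6 h attachment and were incubated 18 h at 37 C, with luminescence (One-Glo) as the endpoint.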

The nature of assay [8]: qHTS assay to identify small molecule antagonists of the estrogen related receptor signaling pathway with the pleiotropic PPARgamma coactivator (PGC) cell viability counter screen (AID 1224822). A digest of the protocol:
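Compounds in DMSO, with positive and negative controls, were applied to PGC/ERR cells (2,000/well) and left 17.5 h at 37 C before CellTiter-Fluor detection.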

Assay [9] can be described thus: qHTS assay to identify small molecule agonists of the estrogen related receptor signaling pathway with the pleiotropic PPARgamma coactivator (PGC) (AID 1224823). In a few lines: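 Cell-based luciferase assay in the NTP-supplied PGC/ERR line, 2,000 cells/well; 18 h compound exposure at 37 C, luminescence after One-Glo.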
Assay [10] in a line: qHTS assay to identify small molecule antagonists of the estrogen related receptor (ERR) signaling pathway from Tox21 library - cell viability counter screen (AID 1224834). Further: nearly all actives have a fitted effect of over 30% in size. Further: potency means the concentration at half of the fitted maximal effect. In a few lines:
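CellTiter-Fluor fluorescence measured; ERR cells; 17.5 h compound incubation at 37 C; 30 min reagent step.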

Assay [11] has as its target Luciferin 4-monooxygenase (Photinus pyralis) (UniProt P08659). Put plainly: qHTS assay to identify small molecule inhibitors of firefly luciferase (AID 1224835). Further: nearly all actives have a fitted effect of over 25% in size. Further: potency means the concentration at half of the fitted maximal effect. In a few lines:
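Quantitative HTS format; KM concentrations of both substrates. Purified P. pyralis FLuc activity quantified from luminescence images.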

Assay [12] is described as follows: qHTS assay to identify small molecule agonists of the constitutive androstane receptor (CAR) signaling pathway - cell viability counter screen (AID 1224836). Further: nearly all actives have a fitted effect of over 45% in size. Further: potency means the concentration at half of the fitted maximal effect. A digest of the protocol: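 Viability read-out: CellTiter-Fluor fluorescence after 23 h compound exposure at 37 C/5% CO2 in double-stable HepG2-CYP2B6-hCAR cells, with PK11195 present at 0.75 uM final; compounds tested in 15-point titration.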

A short description of assay [13]: qHTS assay to identify small molecule antagonists of the constitutive androstane receptor (CAR) signaling pathway - cell viability counter screen (AID 1224837). Further: nearly all actives have a fitted effect of over 45% in size. Further: potency means the concentration at half of the fitted maximal effect. A digest of the protocol:
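Using CellTiter-Fluor, viability is scored in HepG2 cells stably carrying hCAR and a 2.2kb CYP2B6 reporter after 23 hr compound exposure across 15 concentrations, with CITCO present at 50 nM.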

For assay [14], the target named is Nuclear receptor subfamily 1 group I member 3 (Homo sapiens) (UniProt Q14994). Put plainly: qHTS assay to identify small molecule antagonists of the constitutive androstane receptor (CAR) signaling pathway (AID 1224838).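 Further: HepG2 cells stably expressing hCAR with CYP2B6 luciferase reporter stimulated by CITCO; nearly all actives have a fitted effect of over 40% in size.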 Further: potency means the concentration at half of the fitted maximal effect. A digest of the protocol: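 Reporter luminescence was quantified after 24 h exposure of hCAR/CYP2B6-2.2kb double-stable HepG2 cells to compounds at 15 concentrations in the presence of 50 nM CITCO final.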

Assay [15] has the same target. Put plainly: qHTS assay to identify small molecule agonists of the constitutive androstane receptor (CAR) signaling pathway (AID 1224839).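 Further: HepG2 cells stably carrying human CAR and a CYP2B6 luciferase reporter; nearly all actives have a fitted effect of over 15% in size.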 A digest of the protocol: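 Luminescence read-out (ONE-Glo, 30 min, room temperature) from double-stable HepG2-CYP2B6-hCAR cells exposed 24 h to 15-point compound series in presence of 0.75 uM PK11195 final.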
The nature of assay [16]: qHTS assay to identify small molecule antagonists of the estrogen related receptor signaling pathway with the pleiotropic PPARgamma coactivator (PGC) from Tox21 10K library - cell viability counter screen (AID 1224840; active means well fitted cell-killing curve with a large enough effect in the repeat runs, not every such curve was filed as active; further: nearly all actives have a fitted effect of over 40% in size; further: potency means the concentration at half of the fitted maximal effect). A digest of the protocol:
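Here the PGC/ERR cells serve as a cytotoxicity control: they are exposed to compounds for 17.5 hours at 37 C, and live-cell signal is quantified using CellTiter-Fluor fluorescence.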

The nature of assay [17]: qHTS assay to identify small molecule antagonists of the estrogen related receptor signaling pathway with the pleiotropic PPARgamma coactivator (PGC) from Tox21 10K library (AID 1224841; call rule not given here). A digest of the protocol: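 Each well held 2,000 PGC/ERR cells, pre-incubated six hours (37 C, 5% CO2). Test substances in DMSO were added by pin tool and left for 18 h at 37 C before luciferase detection by One-Glo.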

Assay [18] can be described thus: qHTS assay to identify small molecule agonists of the retinoic acid receptor (RAR) signaling pathway (AID 1159553). The note with it: C3RL4 RARE luciferase reporter, agonist, 6 h; activation: at 73.3 µM (top of the series) unless noted. In a few lines:
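Activation of retinol signaling was monitored via a RARE luciferase reporter in C3RL4 cells. After 6 hr compound treatment at 37 C, detection reagent was added for 30 min at room temperature before luminescence reading.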

Assay [19] is described as follows: qHTS assay to identify small molecule agonists of the estrogen related receptor signaling pathway with the pleiotropic PPARgamma coactivator (PGC) from Tox21 10K library (AID 1224842). Further: nearly all actives have a fitted effect of over 15% in size. A digest of the protocol: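 PGC/ERR reporter cells (NTP line) were seeded 2,000 per well, rested 6 h at 37 C/5% CO2, then pin-dosed with compounds in DMSO for 18 h at 37 C; luciferase read by One-Glo luminescence after 30 min at room temperature.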

Assay [20] has as its target Thyrotropin receptor (Homo sapiens) (UniProt P16473). Put plainly: qHTS assay to identify small molecule agonists of the thyroid stimulating hormone receptor (TSHR) signaling pathway (AID 1224843; calls by dose curve; further: nearly all actives have a fitted effect of over 45% in size). In a few lines:
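TSHR-expressing HEK293 cells (800 per well) were exposed to compounds for 30 min at room temperature. cAMP was then detected by HTRF competition with cAMP-d2 and anti-cAMP cryptate, read after 1 h at room temperature. Fifteen concentrations, triplicate.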

Nuclear receptor subfamily 1 group I member 3 (Homo sapiens), sequence (Q14994 whole entry, looked up): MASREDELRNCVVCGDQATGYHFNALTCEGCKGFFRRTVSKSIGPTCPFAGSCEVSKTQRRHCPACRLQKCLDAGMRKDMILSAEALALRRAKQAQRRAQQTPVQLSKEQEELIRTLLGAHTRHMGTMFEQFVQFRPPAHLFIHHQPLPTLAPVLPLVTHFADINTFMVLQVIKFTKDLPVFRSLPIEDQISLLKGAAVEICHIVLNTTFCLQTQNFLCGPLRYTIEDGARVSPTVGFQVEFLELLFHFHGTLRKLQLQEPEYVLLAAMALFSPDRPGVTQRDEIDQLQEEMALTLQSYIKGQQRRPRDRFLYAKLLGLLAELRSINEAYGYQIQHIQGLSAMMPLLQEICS
Luciferin 4-monooxygenase (Photinus pyralis), sequence (P08659 whole entry, looked up): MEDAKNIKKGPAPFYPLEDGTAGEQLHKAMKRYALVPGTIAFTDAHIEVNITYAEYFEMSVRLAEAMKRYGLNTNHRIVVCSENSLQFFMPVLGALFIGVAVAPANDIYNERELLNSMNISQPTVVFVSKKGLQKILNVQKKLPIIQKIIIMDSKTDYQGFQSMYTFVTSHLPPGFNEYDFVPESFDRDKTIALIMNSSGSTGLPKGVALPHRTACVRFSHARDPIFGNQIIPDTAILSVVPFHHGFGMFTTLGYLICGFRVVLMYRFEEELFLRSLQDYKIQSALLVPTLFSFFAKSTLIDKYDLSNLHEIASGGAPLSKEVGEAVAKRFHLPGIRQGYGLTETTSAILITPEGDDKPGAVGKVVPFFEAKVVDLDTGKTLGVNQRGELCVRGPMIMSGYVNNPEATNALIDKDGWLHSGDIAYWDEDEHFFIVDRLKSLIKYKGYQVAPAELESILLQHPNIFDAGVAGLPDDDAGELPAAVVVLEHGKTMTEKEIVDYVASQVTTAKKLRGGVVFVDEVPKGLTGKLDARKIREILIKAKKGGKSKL
Thyrotropin receptor (Homo sapiens), sequence (P16473 whole entry, looked up): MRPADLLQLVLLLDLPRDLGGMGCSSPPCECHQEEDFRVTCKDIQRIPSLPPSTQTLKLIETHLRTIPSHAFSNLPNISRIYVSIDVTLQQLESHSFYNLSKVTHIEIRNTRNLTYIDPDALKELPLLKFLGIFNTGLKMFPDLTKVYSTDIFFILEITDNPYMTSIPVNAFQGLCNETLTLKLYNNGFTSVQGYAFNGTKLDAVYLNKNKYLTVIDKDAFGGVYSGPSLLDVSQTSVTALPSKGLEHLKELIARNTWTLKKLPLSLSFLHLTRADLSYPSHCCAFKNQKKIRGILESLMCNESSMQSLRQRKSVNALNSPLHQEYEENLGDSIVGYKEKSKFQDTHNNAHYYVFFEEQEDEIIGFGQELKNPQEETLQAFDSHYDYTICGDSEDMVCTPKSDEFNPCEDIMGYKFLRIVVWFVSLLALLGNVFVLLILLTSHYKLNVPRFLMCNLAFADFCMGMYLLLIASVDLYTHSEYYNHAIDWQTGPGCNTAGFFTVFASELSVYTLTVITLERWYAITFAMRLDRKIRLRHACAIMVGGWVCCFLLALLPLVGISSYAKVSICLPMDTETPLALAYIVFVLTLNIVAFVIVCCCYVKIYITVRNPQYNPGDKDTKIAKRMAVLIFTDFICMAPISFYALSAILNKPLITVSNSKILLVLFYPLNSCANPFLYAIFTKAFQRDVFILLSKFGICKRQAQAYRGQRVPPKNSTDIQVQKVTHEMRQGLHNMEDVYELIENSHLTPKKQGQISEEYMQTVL

As to `NC(=O)CN1CCCC1=O`, the Potency result in assay [1], in assay [2], in assay [3], in assay [5], in assay [7] and in [8] was “inactive” each time. Moreover, the Potency result in assay [10], in assay [11], in assay [12], in [13], in assay [14] and in assay [15] was “inactive” each time. Moreover, the Potency entry in assay [16] and in [17] was “inactive” throughout. For the same compound, the result in [4], in [6] and in assay [9] was inactive.
Consider `O=[N+]([O-])c1ccc(Nc2ccccc2)cc1`, for which the Potency result in assay [2], in assay [3], in [18], in assay [11], in assay [14] and in assay [15] was “inactive” each time. For the same compound, in assay [17], the Potency result was “inactive”. In addition, the Potency is 27.5 µM (active) and 30.6 µM (active) in [10]; 48.9 µM (active) in assay [12]; 30.9 µM (active) in [13].
Take `NN=C(N)N`: the Potency entry in [1], in assay [2], in [8], in assay [10], in assay [11] and in [12] was “inactive” each time. In addition, the Potency result in [13] and in assay [16] was “inactive” in each case. Also, in [4], the outcome was inactive.
For the compound `Clc1cccc(C(Cl)(Cl)Cl)n1`, the Potency result in [1], in assay [2], in assay [10], in [11], in assay [12] and in [13] was “inactive” in each case. For the same compound, the Potency result in [16] was “inactive”.
On to `ClCc1ccccn1`, for which the Potency entry in assay [1], in [2], in [11], in [12], in assay [13] and in assay [14] was “inactive” each time. Also, the Potency entry in assay [15] and in assay [16] was “inactive” in each case.
Consider `COP(=O)(NC(C)=O)SC` (configuration not stated), for which the Potency entry in assay [1], in assay [2], in assay [10], in assay [11], in assay [12] and in [13] was “inactive” each time. Further, the Potency result in assay [14], in assay [15] and in [16] was “inactive” in each case.
Turning to `CCNc1nc(Cl)nc(NC(C)(C)C#N)n1`, the Potency result in assay [1], in [2], in assay [10], in [11], in assay [12] and in [13] was “inactive” throughout. The Potency entry in assay [14], in [15] and in assay [16] was “inactive” each time.
As to `CN(C)c1nc(=O)n(C2CCCCC2)c(=O)n1C`, the Potency result in [1], in assay [2], in [11], in assay [12], in assay [13] and in assay [14] was “inactive” in each case. The Potency entry in assay [15] and in assay [16] was “inactive” each time.
With `CCC/C=N/O`, the Potency entry in assay [1], in assay [2], in assay [11], in assay [12], in [13] and in assay [14] was “inactive” each time. The Potency entry in assay [15] and in assay [16] was “inactive” in each case.
Regarding `CCC1(c2ccc(N)cc2)CCC(=O)NC1=O` (configuration not stated), the Potency entry in assay [1], in [2], in assay [5], in assay [7], in [8] and in [11] was “inactive” in each case. Moreover, the Potency result in [12], in assay [13], in assay [16], in assay [17] and in assay [19] was “inactive” throughout. Further, the result in [4], in assay [6] and in [9] was inactive.
Take `ClC(Cl)(Cl)c1ccccc1`: the Potency result in [1], in [2], in [10], in [11], in [12] and in [13] was “inactive” in each case. In addition, the Potency result in assay [14], in assay [15] and in [16] was “inactive” in each case.
Turning to `N#CCCCCC#N`, the Potency entry in [1], in [2], in [10], in [11], in assay [12] and in [13] was “inactive” in each case. For the same compound, the Potency result in assay [14], in assay [15], in assay [16], in assay [17] and in assay [20] was “inactive” throughout.
Consider `CCCCOCCOC(C)=O`, for which the Potency result in assay [1], in assay [2], in assay [11], in [12], in assay [13] and in assay [14] was “inactive” in each case. The Potency result in assay [15], in [16], in assay [17] and in [19] was “inactive” each time.
For the compound `CC(C)Nc1nc(Cl)nc(NC(C)C)n1`, the Potency result in assay [1], in assay [2], in [11], in assay [12], in assay [13] and in assay [14] was “inactive” in each case. Besides, the Potency entry in [15], in [16], in [17] and in [20] was “inactive” in each case.
Regarding `CCOS(=O)(=O)OCC`, the Potency result in assay [1], in assay [2], in [11], in assay [12], in [13] and in [14] was “inactive” throughout. Also, the Potency result in assay [15] and in assay [16] was “inactive” in each case. For the same compound, the Potency in assay [10] was 54.5 µM (active) and inactive.
For the compound `CCC[CH2][Sn]([Cl])([CH2]CCC)[CH2]CCC`, the Potency was 1.1 µM (active) in [1]; 3.86 µM (active) and 8.63 µM (active) in assay [2]; 2.17 µM (active) and 1.22 µM (active) in assay [10]; 31.8 µM (active) and 39.9 µM (active) in assay [11]; 546 nM (active) and 545 nM (active) in assay [12]; 1.54 µM (active) and 686 nM (active) in [13]. Moreover, the Potency in assay [14] was 244 nM (active) and 386 nM (active); in assay [16], 1.09 µM (active) and 864 nM (active). In addition, the Potency result in assay [15] was “inactive”.
Turning to `C[N+](C)(C)CC(=O)[O-]`, the Potency entry in assay [1], in assay [2], in assay [11], in assay [12], in [13] and in assay [16] was “inactive” throughout.
For `Cc1cc(Cl)ccc1N=CN(C)C`, the Potency entry in assay [1], in [2], in [10], in [11], in assay [12] and in assay [13] was “inactive” in each case. The Potency entry in assay [16], in [17] and in assay [20] was “inactive” each time.
